From PubChem BioAssay (NCATS) come the findings set out here.

In experiment [1] the target is Lysosomal acid glucosylceramidase (Homo sapiens) (UniProt P04062). Put plainly: Glucocerebrosidase-p2 (AID 348; in the data active means potency below about 10 µM; further: potency means the concentration at half of the fitted maximal effect). The note with it: purified GBA, blue fluorogenic substrate, 40 min. The gist of the method:
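Normal human glucocerebrosidase (0.2 nM) with blue fluorogenic substrate (80 uM final) in citrate/phosphate pH 5.9 with 10mM sodium taurocholate, 0.01% tween-20; 40 min RT, NaOH/glycine stop; fluorescence Ex 365/Em 440; AC50 from a titration from 0.6 nM upwards.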

Experiment [2] in a line: AP1 Signaling Pathway (AID 357). Further: on the % scale 0 is the no-effect control and ±100 the full control effect. The following applies: ME-180 AP-1-bla reporter, EGF-induced, beta-lactamase ratio, 5 h; at 7.69 µM (top of the series) unless noted. A digest of the protocol: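 ME-180 cells with beta-lactamase reporter under AP-1 response element, stimulated with EC50 EGF; compounds tested in titration series, 5 h at 37 °C. CCF4 substrate added 2.5 h at room temperature; 460/530 nm emission ratio gave %activity and AC50.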

A short description of experiment [3]: Stat Signaling Pathway (AID 446).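 Further: ME-180 cervical cancer cells given 40 pM IL-6 alongside compound; SIE-controlled beta-lactamase reporter measured as 460/530 nm FRET emission ratio; on the % scale 0 is the no-effect control and ±100 the full control effect.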 The following applies: ME-180 (cervical carcinoma) SIE beta-lactamase reporter, IL-6 stimulated, 5 h; at 7.69 µM (top of the series) unless noted. A digest of the protocol:
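Compound effects on IL-6-induced STAT reporter activity were measured in ME-180 cells. After overnight culture, cells were co-treated with 40 pM IL-6 for 5 hrs before beta-lactamase substrate loading at room temperature.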

The target of experiment [4] is Glucocorticoid receptor (Homo sapiens) (UniProt P04150). Put plainly: GR-EFC Redistribution (AID 451; calls by dose curve; further: potency means the concentration at half of the fitted maximal effect). The following applies: CHO-K1 GR-EFC translocation, beta-gal luminescence, 2 h. A digest of the protocol: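 Translocation of GR-ED fusion to nuclear EA restores b-gal, read by luminescence after 1 h room-temperature detection. Engineered CHO-K1 biosensor cells, 1,000/well, exposed 2 h at 37 C to titrations up to 46 uM final.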
Glucocorticoid receptor (Homo sapiens), sequence (P04150 whole entry, looked up, the tested form may be a part): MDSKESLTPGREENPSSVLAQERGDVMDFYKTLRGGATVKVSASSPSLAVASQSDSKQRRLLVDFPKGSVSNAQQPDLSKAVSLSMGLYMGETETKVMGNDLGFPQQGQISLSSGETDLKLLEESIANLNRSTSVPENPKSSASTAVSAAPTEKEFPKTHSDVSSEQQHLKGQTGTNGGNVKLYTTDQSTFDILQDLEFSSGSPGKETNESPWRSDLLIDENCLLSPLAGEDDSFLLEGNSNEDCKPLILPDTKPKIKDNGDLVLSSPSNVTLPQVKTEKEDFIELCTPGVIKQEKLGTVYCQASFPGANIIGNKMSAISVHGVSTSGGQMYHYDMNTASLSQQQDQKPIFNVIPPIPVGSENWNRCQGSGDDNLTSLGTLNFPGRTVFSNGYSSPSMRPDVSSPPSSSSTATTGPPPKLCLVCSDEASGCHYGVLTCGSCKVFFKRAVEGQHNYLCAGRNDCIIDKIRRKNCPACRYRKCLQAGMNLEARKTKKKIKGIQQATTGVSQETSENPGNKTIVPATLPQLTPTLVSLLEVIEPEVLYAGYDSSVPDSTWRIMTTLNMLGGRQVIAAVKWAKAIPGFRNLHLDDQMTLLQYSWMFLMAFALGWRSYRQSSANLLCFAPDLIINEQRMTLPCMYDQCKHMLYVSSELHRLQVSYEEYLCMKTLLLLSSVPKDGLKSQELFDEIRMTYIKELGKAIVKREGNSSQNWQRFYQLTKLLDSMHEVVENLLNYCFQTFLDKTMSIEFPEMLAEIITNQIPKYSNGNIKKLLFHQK

Experiment [5] has as its target Mitogen-activated protein kinase 10 (Mus musculus) (UniProt Q61831). Kind of experiment: JNK3 AlphaScreen Assay (AID 530).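 Further: kinase came from lysate of stimulated human HepG2 cells; signal reports phosphorylation of biotinylated GST-cJun 1-79 at Ser73 with 10 µM ATP; on the % scale 0 is the no-effect control and ±100 the full control effect.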 The note with it: JNK3 lysate, c-Jun phosphorylation; series mostly up to 57.1 µM. The gist of the method:
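qHTS titrations with 15 min compound pre-incubation before adding ATP (10 uM final). Read-out: AlphaScreen of Ser73-phosphorylated biotin-GST-cJun using HepG2 lysate JNK3 activated by IL-1β and TNFα.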
Background: Bead proximity is the source of the signal in Alpha formats.

Experiment [6] addresses 3',5'-cyclic-AMP phosphodiesterase 4B (Homo sapiens) (UniProt Q07343). Put plainly: qHTS Assay for Inhibitors of PDE-IV (AID 607; active means well fitted activation curve with a large enough effect in the main read-out, with a control signal flat, not every such curve was filed as active; further: % of control where 0% means no effect). The following applies: HEK293 ACTOne CNG channel cells, membrane potential fluorescence; series mostly up to 22.9 µM. A digest of the protocol:
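ACTOne HEK293 cells carry a modified cAMP-gated CNG channel and express endogenous PDE4; plated 1000 cells/well, compounds up to 22.9 uM final. Membrane-potential dye fluorescence (ex 535/em 590) was read; parental cells received 10 uM forskolin + 100 uM RO 20-1724.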
In general terms: Quantitative high-throughput screening tests each substance at several concentrations.

Experiment [7] in a line: qHTS Assay for Lipid Storage Modulators (AID 1519; calls by dose curve). The note with it: Drosophila S3 cells, BODIPY lipid droplet/cell ratio, laser cytometry, cells loaded with oleic acid; for activity change, negative = inhibition: at 57.5 µM (top of the series). A digest of the protocol: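 Cells seeded at 5,000 per well were treated with compounds over a concentration series and loaded with oleic acid (400 uM, as added). Lipid droplet fluorescence (488 nm excitation, 500-530 nm channel) was read by laser-scanning cytometry and normalized to 20 uM Triacsin C.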

Experiment [8] is described as follows: Primary qHTS for small molecule stabilizers of the endoplasmic reticulum resident proteome: Secreted ER Calcium Modulated Protein (SERCaMP) assay (AID 1508630; active means well fitted curve in the direction sought with a large enough effect; an effect the other way counts as inactive or inconclusive; further: on the % scale 0 is the no-effect control and ±100 the full control effect). The note with it: SH-SY5Y GLuc-SERCaMP (Gaussia luciferase released on ER calcium loss) secretion, thapsigargin, luminescence; series mostly up to 38.4 µM. The gist of the method: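 The SH-SY5Y reporter protocol was run at 3 concentrations up to 38.3 uM (primary) or 11 concentrations (follow-up): 16 h compound, 100 nM thapsigargin for 4 h, then extracellular luciferase luminescence.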

The nature of experiment [9]: NFAT Signaling Pathway (AID 444). The following applies: Jurkat NFAT-bla M1, carbachol, beta-lactamase ratio, 5 h; at 7.69 µM (top of the series) unless noted. A digest of the protocol: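 Read-out: CCF4 FRET ratio (460 nm/530 nm) after 1 h RT dye loading, used for %activity and AC50 from titration series. Cells: Jurkat NFAT-β-lactamase/M1 line, treated with compound plus 1 uM carbachol for 5 h, 37 °C.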

The target in experiment [10] is Glucocorticoid receptor (Homo sapiens) (UniProt P04150). Kind of experiment: GR-GFP Redistribution (AID 450;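 active means compounds whose dose series gives a full or clear partial fitted curve of increased nuclear translocation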; further: potency means the concentration at half of the fitted maximal effect). The following applies: U2OS GR-GFP nuclear translocation, laser cytometry, 2 h.
Experiment [11] is described as follows: Confirmation and Secondary Assay for Modulators of Hemoglobin Beta Chain Splicing at IVS2 654 locus (AID 910; active means well fitted curve in the direction sought with a large enough effect; an effect the other way counts as inactive or inconclusive;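 further: HeLa cells stably carrying EGFP split by mutant beta-globin IVS2-654 intron; per-well total GFP intensity by laser scanning cytometry after 2-day treatment; % of control where 0% means no effect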). The following applies: HeLa EGFP-654 splicing reporter, GFP fluorescence, 48 h; series mostly up to 38.3 µM. The gist of the method:
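Readout: per-well total peak green fluorescence (488 nm ex, 500–520 nm em) from objects 5–250 µm, reflecting correct splicing of an EGFP-654 reporter. Compounds were applied for 2 days at 37 °C to overnight-plated HeLa EGFP-654 cells; controls were DMSO and 500 nM IVS2-654 PNA.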

Experiment [12] deals with Ubiquitin carboxyl-terminal hydrolase 1 (Homo sapiens) (UniProt O94782). Kind of experiment: Inhibitors of USP1/UAF1: Pilot qHTS (AID 504865; active means well fitted curve in the direction sought with a large enough effect; an effect the other way counts as inactive or inconclusive;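 further: rhodamine fluorescence freed from ubiquitin-rhodamine substrate followed over time; top concentration of the series differs between compounds; on the % scale 0 is the no-effect control and ±100 the full control effect; nearly all actives have a fitted effect of over 35% in size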). The note with it: purified USP1/UAF1, Ub-rhodamine cleavage fluorescence; series mostly up to 54.9 µM. The gist of the method: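 USP1/UAF1 complex (1nM) preincubated with compound 15 min at room temperature, then Ub-Rho substrate (150nM final) added. Fluorescence read kinetically at 480/540 nm, 6 reads every 60 seconds. Buffer: 50mM HEPES pH 7.8, 0.5mM EDTA, 0.1 mg/ml BSA, 1mM TCEP, 0.01% Tween-20.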
Ubiquitin carboxyl-terminal hydrolase 1 (Homo sapiens), sequence (O94782 whole entry, looked up): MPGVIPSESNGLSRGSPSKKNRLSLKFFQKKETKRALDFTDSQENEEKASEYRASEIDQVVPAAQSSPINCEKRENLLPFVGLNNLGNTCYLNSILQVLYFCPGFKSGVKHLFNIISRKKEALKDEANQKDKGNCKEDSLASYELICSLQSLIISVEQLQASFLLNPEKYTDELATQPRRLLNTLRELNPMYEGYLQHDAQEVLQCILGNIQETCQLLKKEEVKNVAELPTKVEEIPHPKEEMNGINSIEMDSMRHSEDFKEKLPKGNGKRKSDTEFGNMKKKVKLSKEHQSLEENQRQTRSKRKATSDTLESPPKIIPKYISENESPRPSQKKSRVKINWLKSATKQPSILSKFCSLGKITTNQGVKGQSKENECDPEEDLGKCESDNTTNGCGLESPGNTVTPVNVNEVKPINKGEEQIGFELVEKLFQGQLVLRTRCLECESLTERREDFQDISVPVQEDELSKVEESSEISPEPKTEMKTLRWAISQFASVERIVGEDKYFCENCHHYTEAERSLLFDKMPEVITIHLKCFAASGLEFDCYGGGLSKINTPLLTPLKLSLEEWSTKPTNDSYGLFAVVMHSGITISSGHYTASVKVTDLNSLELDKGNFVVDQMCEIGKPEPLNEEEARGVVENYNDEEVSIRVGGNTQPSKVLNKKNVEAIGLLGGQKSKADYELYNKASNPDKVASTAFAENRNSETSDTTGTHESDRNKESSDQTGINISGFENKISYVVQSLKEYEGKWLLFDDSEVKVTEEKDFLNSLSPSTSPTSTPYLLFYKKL

The mark [13] stands for this setting: measured here: cell count channel max response.
Setting [14] is: measured here: lipid channel max response.

Records with an inconclusive call do not appear. Activity calls are given as the source filed them. Unless noted, the call rests on the fitted dose curve; in most records, active means well fitted curve in either direction with a large enough effect (not every such curve was filed as active); inconclusive means small, poorly fitted or top-dose-only effect, or another doubt; inactive means flat fitted curve, though single readings scatter. A value given as a limit tells only on which side of the number the result lay.

Lysosomal acid glucosylceramidase (Homo sapiens), sequence (P04062 whole entry, looked up): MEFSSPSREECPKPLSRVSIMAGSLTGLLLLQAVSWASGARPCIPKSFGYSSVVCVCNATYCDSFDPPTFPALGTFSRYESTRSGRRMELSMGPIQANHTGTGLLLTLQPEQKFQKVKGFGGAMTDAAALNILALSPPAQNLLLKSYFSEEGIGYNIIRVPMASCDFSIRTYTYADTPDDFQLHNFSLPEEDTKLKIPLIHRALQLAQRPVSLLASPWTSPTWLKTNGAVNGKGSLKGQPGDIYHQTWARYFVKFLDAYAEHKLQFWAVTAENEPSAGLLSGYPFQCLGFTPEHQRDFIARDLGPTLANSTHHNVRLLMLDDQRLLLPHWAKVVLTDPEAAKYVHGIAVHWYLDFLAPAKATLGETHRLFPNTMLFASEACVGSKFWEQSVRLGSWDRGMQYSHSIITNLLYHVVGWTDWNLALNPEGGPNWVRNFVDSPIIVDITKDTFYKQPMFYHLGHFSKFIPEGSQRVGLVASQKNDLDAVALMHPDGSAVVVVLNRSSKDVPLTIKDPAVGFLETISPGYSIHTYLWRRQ
3',5'-cyclic-AMP phosphodiesterase 4B (Homo sapiens), sequence (Q07343 whole entry, looked up): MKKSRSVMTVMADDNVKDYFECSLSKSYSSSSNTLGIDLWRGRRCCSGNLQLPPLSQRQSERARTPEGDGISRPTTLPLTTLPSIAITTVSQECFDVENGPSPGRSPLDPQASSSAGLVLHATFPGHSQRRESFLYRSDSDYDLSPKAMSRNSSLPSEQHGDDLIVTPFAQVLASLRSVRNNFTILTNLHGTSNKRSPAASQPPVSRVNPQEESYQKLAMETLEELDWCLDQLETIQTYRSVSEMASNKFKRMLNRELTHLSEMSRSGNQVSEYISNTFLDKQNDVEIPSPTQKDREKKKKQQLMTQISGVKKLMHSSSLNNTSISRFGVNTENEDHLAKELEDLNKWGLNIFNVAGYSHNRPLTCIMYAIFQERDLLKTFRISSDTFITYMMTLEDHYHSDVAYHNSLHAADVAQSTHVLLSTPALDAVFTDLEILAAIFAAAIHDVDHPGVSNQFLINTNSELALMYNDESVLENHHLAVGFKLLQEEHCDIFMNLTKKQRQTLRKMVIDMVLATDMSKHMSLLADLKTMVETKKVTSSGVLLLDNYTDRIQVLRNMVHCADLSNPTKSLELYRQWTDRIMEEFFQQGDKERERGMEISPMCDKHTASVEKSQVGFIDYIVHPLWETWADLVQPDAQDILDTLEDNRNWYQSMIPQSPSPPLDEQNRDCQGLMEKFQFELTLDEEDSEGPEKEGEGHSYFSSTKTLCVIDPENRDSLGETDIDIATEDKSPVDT

Take `COC(=O)N1CCC2(CCN(Cc3ccc(C#N)cc3)CC2)CC1`: the Potency is > 11.4 µM (inactive) in [1] and > 46 µM (inactive) in experiment [4]. For the same molecule, the activity change, negative = inhibition was -12.5% (inactive) in [2] and 6.51% (inactive) in experiment [7]. In addition, the activity, negative = inhibition in experiment [3] was 21.3% (inactive). Besides, the Potency result in experiment [5] and in experiment [6] was “inactive” each time. Further, the max response turned out to be 5.74% in experiment [7] (setting [13]) and 14.3% in experiment [7] (setting [14]). In experiment [8], the outcome was inactive.
Turning to `O=C(c1cnccn1)N1CCC2(CC1)CN(c1ncccn1)C2`, the Potency in experiment [1] is > 11.4 µM (inactive); in [4], > 46 µM (inactive). Besides, the values for the activity change, negative = inhibition in [2] and in experiment [7] were -12.2% (inactive) and 6.01% (inactive), respectively. In addition, in experiment [3], the activity, negative = inhibition is 21.6% (inactive). In addition, the Potency result in experiment [5] and in experiment [6] was “inactive” throughout. The max response was found to be 6.2% in experiment [7] (setting [13]) and 15.3% in experiment [7] (setting [14]). Besides, in experiment [8], the result was inactive.
Take `N#Cc1cccc(NC(=O)N2CC3(CCN(C(=O)c4ccco4)CC3)C2)c1`: the values for the Potency in [1] and in experiment [4] were > 11.4 µM (inactive) and > 46 µM (inactive), respectively. For the same molecule, the activity change, negative = inhibition in [2] was -10.9% (inactive); in experiment [7], 4.67% (inactive). Moreover, the activity, negative = inhibition in experiment [3] is 19.7% (inactive). The Potency entry in [5] and in [6] was “inactive” in each case. Also, the max response in [7] (setting [13]) is 3.49%; in experiment [7] (setting [14]), 11.7%. Moreover, the result in experiment [8] was inactive.
For the molecule `CS(=O)(=O)N1CCC2(CC1)CN(Cc1ccc(C#N)cc1)C2`, the Potency is > 11.4 µM (inactive) in experiment [1] and > 46 µM (inactive) in experiment [4]. Also, the figures for the activity change, negative = inhibition in [2], in experiment [9] and in [7] were -16.8% (inactive), -16.5% (inactive) and 4.04% (inactive), respectively. For the same molecule, the Potency entry in [5] and in [6] was “inactive” in each case. Besides, the max response in experiment [7] (setting [13]) was determined as 9.72%; in experiment [7] (setting [14]), 16.5%. For the same molecule, in [8], the result was inactive.
For `CS(=O)(=O)N1CCC2(CCCN(Cc3ccc(C#N)cc3)C2)CC1`, the Potency is > 11.4 µM (inactive) in experiment [1] and > 46 µM (inactive) in experiment [4]. Further, the activity change, negative = inhibition in [2] is -16.1% (inactive); in [7] it was 1.06% (inactive). For the same molecule, in [3], the activity, negative = inhibition was -15% (inactive). For the same molecule, the Potency result in experiment [5] and in experiment [6] was “inactive” in each case. Also, the max response was -8.06% in [7] (setting [13]) and -6.26% in experiment [7] (setting [14]). The result in [8] was inactive.
Regarding `Cc1cccc(CNc2cc(-c3cccnc3)ncn2)c1`, the Potency in experiment [1] was > 11.4 µM (inactive); in experiment [10] it was > 46 µM (inactive); in experiment [4], > 46 µM (inactive). In addition, the activity change, negative = inhibition is -15.4% (inactive) in experiment [2], -0.57% (inactive) in [9] and -14.1% (inactive) in experiment [7]. Moreover, the Potency result in experiment [5], in experiment [6], in experiment [11] and in [12] was “inactive” each time. Also, the max response in experiment [7] (setting [13]) is -10.4%; in experiment [7] (setting [14]), -22.1%. Besides, in experiment [8], the result was inactive.
As to `COCC(=O)N1CCC[C@@]2(CCN(c3ccncc3)C2)C1`, the Potency was > 11.4 µM (inactive) in experiment [1] and > 46 µM (inactive) in experiment [4]. In addition, the activity change, negative = inhibition in experiment [2] is -10.7% (inactive); in experiment [7] it was 1.37% (inactive). For the same molecule, the activity, negative = inhibition in [3] is 5.19% (inactive). Besides, the Potency entry in [5] and in [6] was “inactive” each time. The max response in experiment [7] (setting [13]) is -0.218%; in [7] (setting [14]), 3.63%. For the same molecule, the outcome in [8] was inactive.
As to `COc1ccc(C(=O)N2CCC3(CC2)CN(CC(C)C)C3)cc1`, the results for the Potency in [1] and in experiment [4] were > 11.4 µM (inactive) and > 46 µM (inactive), respectively. Besides, the activity change, negative = inhibition in [2] is 1.62% (inactive); in experiment [7], 3.28% (inactive). Moreover, in experiment [3], the activity, negative = inhibition is 6.78% (inactive). For the same molecule, the Potency result in [5] and in experiment [6] was “inactive” throughout. For the same molecule, the max response in experiment [7] (setting [13]) was 16.1%; in experiment [7] (setting [14]) it was 21.1%. For the same molecule, in [8], the result was inactive.
